High-throughput results (PubChem BioAssay)
In the library only some 7.4% were active in any assay of this set; here they are far more common.
Rab9 prom act = activators of Rab9 promoter; Huh7 Rab9 promoter-luciferase reporter, luminescence, 24 h; Potency, µM (top dose mostly 9.22 µM), inactives show at the highest dose activation, negative = inhibition, usual class: activators; 320,000 compounds, 2.8% hits; AID 485297; note: % of control where 0% means no effect; nearly all actives have a fitted effect of over 60% in size
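Promoter activation is measured as luciferase luminescence in Huh7 cells stably transfected with a Rab9 promoter–luciferase construct, following 24 h compound exposure at 37 °C and 10 min reagent incubation at ambient temperature.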
SMN2 splice enh = enhancers of SMN2 splice variant expression. Potency, µM (highest dose often 46.1 µM), for inactives: at the highest dose activity change, positive = activation, hits mostly activators. HEK293 SMN2-luciferase splicing reporter, luminescence, 30-36 h. 210,000 compounds, 2.8% hits; note: % of control where 0% means no effect; nearly all actives have a fitted effect of over 55% in size
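HEK293 cells carry an SMN2 minigene-luciferase reporter in which exon 7 inclusion puts luciferase in frame. Cells were seeded at 2000 cells/well, attached for 10-12 hours, then exposed to compounds for 30-36 hours at 37C before ONE-Glo luminescence.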
NPC1 promoter act = activators of NPC1 promoter. 320,000 compounds, 2.4% hits. Huh7 NPC1 promoter luciferase reporter, 24 h. Potency, µM (highest dose often 9.22 µM), without a hit: top-dose activation, hits mostly activators. AID 485313; note: % of control where 0% means no effect; nearly all actives have a fitted effect of over 60% in size
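Luminescence read-out of NPC1 promoter-driven luciferase in stably transfected Huh7 cells; compounds delivered in DMSO and left 24 h at 37C, 5% CO2, qHTS titration format.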
FLuc modulator = counter-screen for miR-21 project: firefly luciferase inhibitors or activators; P08659; 360,000 compounds, 6.9% hits; Potency, µM (highest dose often 57.5 µM), for inactives: top-dose activity change, negative = inhibition, actives largely listed as inhibitors; purified FLuc, Km substrates, luminescence inhibition; AID 588342;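 note: plate controls were vehicle for no effect and reference inhibitor for full effect; nearly all actives have a fitted effect of over 55% in size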
Target sequence (P08659 whole entry, looked up): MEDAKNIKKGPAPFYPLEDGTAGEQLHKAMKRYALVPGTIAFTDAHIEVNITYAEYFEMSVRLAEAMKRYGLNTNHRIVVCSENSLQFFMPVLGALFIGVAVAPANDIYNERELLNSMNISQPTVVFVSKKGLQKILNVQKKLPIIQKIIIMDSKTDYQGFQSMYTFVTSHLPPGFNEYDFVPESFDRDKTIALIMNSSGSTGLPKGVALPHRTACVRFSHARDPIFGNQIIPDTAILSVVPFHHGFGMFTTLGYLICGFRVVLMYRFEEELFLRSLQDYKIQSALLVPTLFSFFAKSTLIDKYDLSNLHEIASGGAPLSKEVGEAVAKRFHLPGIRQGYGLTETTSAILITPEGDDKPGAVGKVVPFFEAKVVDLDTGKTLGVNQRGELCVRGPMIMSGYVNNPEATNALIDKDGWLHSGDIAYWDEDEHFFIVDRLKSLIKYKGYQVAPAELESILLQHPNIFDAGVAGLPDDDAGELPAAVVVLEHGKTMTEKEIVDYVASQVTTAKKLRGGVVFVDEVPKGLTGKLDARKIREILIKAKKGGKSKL
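Biochemical qHTS of compounds, final roughly 60 µM downward over six points, against 10 nM purified firefly luciferase using Km concentrations of substrates (10 uM D-luciferin, 10 uM ATP) in Tris acetate pH 7.5 buffer; luminescence output.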
ELG1 genotoxic = inducers of genotoxicity in HEK293T ELG1-luciferase cells; HEK293T ELG1-luciferase reporter, luminescence, 16 h; Potency, µM (doses to about 46 µM), inactives show at the top dose activity change, positive = activation, hits mostly activators; 330,000 compounds, 1.3% hits; AID 504466; note: % of control where 0% means no effect; nearly all actives have a fitted effect of over 60% in size
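ELG1-luciferase HEK293T cells, 2,000/well; compound pinned in; 16 hr, 37 °C, 5% CO2; ONE-Glo, 30 min RT; luminescence on CCD imager.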
Active calls of the source: *; ? = inconclusive; · = not tested or not shown; [ ] = dose if it differs, or a comment. Calls come from the whole dose curve; as a rule, active = well fitted curve in the direction sought with a large enough effect; inconclusive = small, poorly fitted or top-dose-only effect, or another doubt; inactive = no such curve, though single readings can be large; an effect the other way counts as inactive or inconclusive. Potency is the fitted concentration of half-maximal effect.

SMILES	Rab9 prom act	SMN2 splice enh	NPC1 promoter act	FLuc modulator	ELG1 genotoxic
CNc1nc(-c2ccc3c(c2)CCN3C(=O)c2ccccc2F)c(C)s1	11%	·	9%	15µM*	1%
Cc1cccc(-c2noc(-c3ccc(NC4CCCC4)c([N+](=O)[O-])c3)n2)c1	·	·	·	-20%	·
COC(=O)c1sccc1NC(=O)Nc1ccc(C)cc1	-1%	·	1%	1.7µM*	?
Cc1ccccc1NS(=O)(=O)c1ccc(Br)s1	·	0%	·	-18%	·
Cc1cccc(Nc2nc(N)nc(CCl)n2)c1	-50%	·	-39%	?	-7%
CCCN1C(=O)c2ccc(C(=O)Nc3ccccc3C(=O)O)cc2C1=O	22%	·	?	3.8µM*	10%
CC(Cc1cccnc1)NC(=O)c1cc(COc2c(F)cccc2F)on1 (stereo not drawn)	12%	·	-6%	4%	-8%
Cn1c(CSc2nc3ccccc3s2)nc2ccccc21	?	16µM*	?	11µM*	13µM*
NC(N)=NC(N)=Nc1c(F)c(F)c(F)c(F)c1F	·	-22%[9.22 µM]	·	·	·
COc1ccc(-c2nc(CSc3nncn4c3cc3sccc34)c(C)o2)cc1OC	·	·	·	1%	·
Cc1c(CC(=O)O)c(=O)oc2cc(OCc3ccc(Br)cc3)ccc12	15%	·	3%	11µM*	13%
O=C(O)c1cccc(-n2cccc2/C=C2/NC(=O)N(c3ccc(Cl)cc3)C2=O)c1	-2%	18%	3%	27µM*	2%
CCOc1ccc(NC(=O)Cn2cc(C(=O)c3ccc(CC)cc3)c(=O)c3cc(C)ccc32)cc1	·	1%	·	-5%	·
Cc1cccc(C(=O)O/N=C/c2c(N3CCOCC3)n(C)c3ccccc23)c1	-25%	-80%	-13%	?	-10%
COc1ccc(C2(C)NC(=O)N(CC(=O)Nc3ccc4ccccc4c3)C2=O)cc1OC (stereo not drawn)	-1%	·	-1%	2%	-7%
Cc1ccc2nc(-c3ccc(NC(=O)COc4ccccc4)cc3)sc2c1	·	1.3µM*	·	3µM*	·
Clc1ccc(OCc2nc(-c3ccccn3)no2)c(Br)c1	0.45µM*	0.56µM*	0.35µM*	0.21µM*	0.82µM*
O=C(NCc1c(Cl)cccc1Oc1ccccc1)c1ccccc1	-10%	·	0%	-1%	-2%
CC(=O)Nc1ccc(S(=O)(=O)N2CCc3nc(COc4ccccc4)c4c(c3C2)CO[C@@H](C)C4)cc1	·	1%[9.22 µM]	·	·	·
Cc1ccc(NC(=O)NCc2ccc3[nH]c(C)cc3c2)cc1	13%	22µM*	14%	?	4%
CN(C)S(=O)(=O)c1cccc(NC(=O)c2ccc(N3CCCC3=O)cc2)c1	·	·	·	·	0%
O=C(NC1CCCC1)c1cc(-c2ccccc2Cl)on1	2.5µM*	·	1.6µM*	5.4µM*	?
CCc1ccc(-c2csc(NC(=O)C3CCCO3)c2C(=O)OC(C)C)cc1 (stereo not drawn)	0%	-30%	-1%	2%	-7%
O=C(O)CN1C(=O)/C(=C/c2ccsc2)SC1=S	1%	-12%	-4%	19µM*	1%
Cc1nc2ccc(NC(=O)Cc3c(F)cccc3Cl)cc2s1	2.5µM*	·	2.8µM*	4.8µM*	?
SMILES	Rab9 prom act	SMN2 splice enh	NPC1 promoter act	FLuc modulator	ELG1 genotoxic
O=C(Nc1ccccc1Br)c1cc(=O)c2ccccc2o1	4µM*	·	2.5µM*	12µM*	7.3µM*
O=C(N/N=C/c1ccc(Br)cc1)c1ccc(F)cc1	24%	13µM*	?	6µM*	?
Cc1ccccc1C(=O)NCC(=O)OCCOc1ccc(C(C)C)c(C)c1	16%	·	1%	-1%	23%
CC(C)C(NC(=S)Nc1ccccc1)C(=O)O (stereo not drawn)	-1%	3.2µM*	1%	4%	-1%
O=C(N/N=C/c1ccncc1)c1ccc(COc2cccc3cccnc23)cc1	9%	12%	-2%	-19%	-9%
Cc1ccc2nc(-c3ccc(N4C(=NC(=O)CCC(=O)O)SC5CS(=O)(=O)CC54)cc3)sc2c1 (stereo not drawn)	4.5µM*	·	?	11µM*	?
